Screens: PubChem, several laboratories
This is a sample that favours compounds with a hit; in the whole collection about 2.7% have one here.
CHT allo act: human CHT allosteric activation. B-score at 10 µM. Q9GZV3. AID 488977. actives 0.49% (n = 310,000). CHT-expressing cells, membrane potential dye, choline EC20; stronger effect = higher value; LV-AA mutant CHT in HEK293 cells;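 active = initial fluorescence not abnormally high and integrated response B-score, plate-corrected, over 3 SD above library mean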
Target sequence (Q9GZV3 whole entry, looked up): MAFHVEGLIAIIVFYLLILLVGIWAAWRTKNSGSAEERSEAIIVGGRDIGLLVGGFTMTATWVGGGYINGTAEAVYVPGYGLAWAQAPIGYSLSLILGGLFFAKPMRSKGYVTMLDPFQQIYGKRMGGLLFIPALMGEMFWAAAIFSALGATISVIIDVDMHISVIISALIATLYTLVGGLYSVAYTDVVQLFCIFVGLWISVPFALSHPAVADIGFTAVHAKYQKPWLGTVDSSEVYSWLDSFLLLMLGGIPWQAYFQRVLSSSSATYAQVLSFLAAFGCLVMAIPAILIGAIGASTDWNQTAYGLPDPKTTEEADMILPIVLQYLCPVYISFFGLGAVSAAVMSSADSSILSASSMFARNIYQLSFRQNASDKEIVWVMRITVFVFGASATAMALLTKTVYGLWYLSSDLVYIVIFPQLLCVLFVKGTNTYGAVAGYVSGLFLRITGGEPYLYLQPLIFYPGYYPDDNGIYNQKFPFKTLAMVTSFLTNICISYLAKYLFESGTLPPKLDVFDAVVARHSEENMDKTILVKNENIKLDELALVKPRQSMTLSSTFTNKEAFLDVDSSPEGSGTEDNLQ
CHT inh: human CHT choline transport inhibition; Q9GZV3; CHT-expressing cells, membrane potential dye, choline response; stronger effect = lower value; B-score at 10 µM; actives 0.86% (n = 310,000); AID 488975;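 active = B-score over 3 SD under the library average, and starting fluorescence ratio not unusually high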;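 note: choline stimulus applied at its EC90 after an EC20 pre-addition; B-score computed on integrated fluorescence ratio after choline addition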
IDE cell inh: inhibits human insulin-degrading enzyme in HEK cells | AID 434962 | P14735 | actives 0.41% (n = 320,000) | FAbetaB cleavage, fluorescence polarization | inhibition, % at 5.59 µM;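 active = percent inhibition above the average of all tested compounds plus 3 SD, set per screening campaign, cut at about 16% in these data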;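 note: IDE supplied by intact live HEK cells; FP after avidin binding of uncleaved biotin substrate so inhibition keeps polarization high; 0% = DMSO wells and 100% = 60 µM reference IDE inhibitor Ii1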
TMEM16A inh: blocks the mouse calcium-activated chloride channel TMEM16A | AID 588511 | normalized B-score (activity score, 25-100; higher = stronger inhibition) at 10 µM | HEK293 TMEM16A/YFP iodide influx fluorescence, ionomycin | Q8BHY3 | actives 1.2% (n = 310,000);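 active = ratio plate-corrected score three or more library SD toward inhibition, starting fluorescence score within five deviations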;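 note: score derived from kinetic fluorescence span divided by baseline fluorescence per well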
ANO1 activ: mouse TMEM16A channel activation, primary screen; actives 0.3% (n = 340,000); HEK293 TMEM16A/YFP-H148Q/I152L, iodide quench fluorescence; stronger effect = lower value; B-score at 10 µM; Q8BHY3; AID 623877;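 active = fluorescence-ratio B-score plate-corrected deviation score at least 3 library SD below zero, with starting fluorescence score within 5 deviations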;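 note: channel opened by trigger with iodide after compound preincubation; score built on the fluorescence ratio of max minus min over baseline; more negative score means more quench and so TMEM16A activation or potentiation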
IDE act: boosts human insulin-degrading enzyme activity in HEK cells. FAbeta-B cleavage, fluorescence polarization; 0% vehicle, 100% cell-free pure enzyme wells. P14735. actives 0.073% (n = 340,000). activation, % at 5.96 µM;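 active = activation above the mean of all tested compounds plus 3 SD, set per screening campaign, cut at about 17% in these data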
Starred values were filed as active, the others as inactive; i = inactive; / = no result shown.

SMILES	CHT allo act	CHT inh	IDE cell inh	TMEM16A inh	ANO1 activ	IDE act
Clc1nc(-c2cccnc2)nc2scc(-c3ccccc3)c12	i	i	5	i	i	5
CCC(C)(C)c1ccc(OCCCC[n+]2ccc(C)cc2)c(C(C)(C)CC)c1	i	i	-3	100*	/	/
Cc1ccc2sc(NNC(=O)c3cc(=O)c4ccccc4o3)nc2c1C	i	i	3	100*	i	-1
COc1cc2c(cc1OC)C(c1cc3ccccc3oc1=O)=NC(C)(C)C2	i	i	6	i	i	6
Clc1ccc(C[n+]2cc(-c3ccccc3)n3c2CCCCC3)c(Cl)c1	i	i	7	i	i	0
Cc1[nH]c2ccccc2c1/C=C/c1cc[n+](C)cc1	/	/	/	/	i	-23
CC(C)(C)N(Cc1ccccc1)C(=O)COC(=O)C1CCN(c2ccc(C(F)(F)F)cn2)CC1	/	/	6	/	-44*	4
CCOc1ccc(NC(=O)CN(C)C(=O)c2c(C)nn(Cc3ccccc3Cl)c2C)cc1OCC	/	/	/	/	i	2
C/C(=N\NS(=O)(=O)c1ccc(C)c([N+](=O)[O-])c1)c1cc2ccccc2o1	i	i	6	i	i	4
CCN1CCN(c2nc(-c3ccncc3)nc3ccccc23)CC1	i	-6.9*	-3	i	/	/
CC1CC(=O)N(CC(=O)Nc2ccc(Br)cc2)c2ccccc2S1(=O)=O (configuration not stated)	i	i	-3	i	i	1
CCOC(=O)c1sc(NC(=O)c2c(OC)cccc2OC)nc1C	i	i	5	i	i	6
O=C(N/N=C\c1c(O)ccc2ccccc12)c1cncc(Br)c1	i	i	11	i	i	47*
Cc1oc(C)c2c(=O)ccc3c(c12)OC(N)=C(C#N)C3c1ccccc1 (configuration not stated)	i	i	15	i	i	-17
O=C(Nc1ccncc1)c1ccc(Cl)c(S(=O)(=O)N2CCCC2)c1	i	i	5	i	i	4
CCOC(=O)C(C)On1c(-c2cccc(Cl)c2)nc2ccc([N+](=O)[O-])cc21 (configuration not stated)	i	i	13	100*	i	1
COc1cc2nc(CN3CCN(S(=O)(=O)c4ccc(Cl)cc4)CC3)[nH]c(=O)c2cc1OC	i	i	2	i	-39*	-2
FC(F)(F)c1cccc(NC(=S)Nc2ccc(Cl)cc2Cl)c1	i	i	8	100*	i	-1
CCOC(=O)C(C)n1ncn2cccc2c1=O (configuration not stated)	i	i	6	i	i	8
Cc1noc(NS(=O)(=O)c2ccc(NC(=O)c3cccc(S(=O)(=O)Nc4ccccc4F)c3)cc2)c1C	/	/	3	/	i	-2
N=C1/C(=C\c2ccc(OC(=O)c3ccco3)cc2)C(=O)N=C2SC=NN12	/	/	/	/	i	5
Cn1cc(C(=O)c2ccc(Cl)cc2)cc1-c1nc2ccccc2n1C	i	i	4	100*	i	7
COc1ccc(S(=O)(=O)N2CCN(CCOc3ccc(Br)cc3)CC2)cc1OC	/	/	2	/	i	-8
Cc1ccc(C(=O)CCC(=O)OCC(=O)N2CCN(S(=O)(=O)c3ccc(C)cc3C)CC2)cc1	/	/	/	/	i	3
Cc1cc(NC2CCCCC2)nc(NCc2ccccc2)n1	i	i	0	100*	i	2
SMILES	CHT allo act	CHT inh	IDE cell inh	TMEM16A inh	ANO1 activ	IDE act
COc1ccc(-c2csc(NC(=O)c3ccccc3NS(=O)(=O)c3ccc(C)cc3)n2)cc1	i	i	-1	100*	i	5
CC(C)CN(C(=O)c1cc(=O)[nH]c2ccccc12)c1c(N)n(Cc2ccccc2)c(=O)[nH]c1=O	i	i	1	i	i	6
Cc1ccc(OCC(=O)NNC(=O)C(C)Sc2ncnc3sc(C)c(C)c23)cc1 (configuration not stated)	i	i	3	100*	i	1
COc1cc(-c2ccc3c(=O)c4ccccc4n(C)c3c2)cc(OC)c1OC	i	i	0	i	i	4
O=C(/C=C/c1ccc(Cl)cc1)Nc1ccc(N2CCCCC2)cc1	i	i	3	i	i	40*
Cc1ccc(S(=O)(=O)N2[C@@H](c3ccccc3)C(C(=O)O)=CC[C@H]2c2ccc(Cl)c(Cl)c2)cc1	i	i	0	100*	i	-5
Cc1ccc(S(=O)(=O)c2c(N)n(Cc3ccco3)c3nc4ccccc4nc23)cc1C	i	i	13	25*	i	-10
CN(C)c1ncc(S(=O)(=O)c2ccc(Cl)cc2)c(-c2ccc(Cl)cc2Cl)n1	i	i	3	i	-7.7*	-1
c1ccc(CN2CCC(CNc3ncnc4ccccc34)C2)cc1 (configuration not stated)	/	/	/	/	i	-4
CCOc1ccc(NS(=O)(=O)c2ccc(C(=O)NCCN3CCOCC3)cc2)cc1	i	i	-10	i	i	-3
CN(C)S(=O)(=O)c1ccc(S(=O)(=O)N(Cc2ccco2)Cc2ccccc2Cl)cc1	i	i	-6	i	-19*	3
Oc1cccc2oc(=S)[nH]c12	/	/	/	/	i	-7
C=CCn1c(SCC(=O)N2CCN(c3ccc(F)cc3)CC2)nnc1-c1ccco1	i	i	1	25*	i	-11
N#CC(c1cccc(Cl)c1)c1ccc2c(C(F)(F)F)cc(C(F)(F)F)nc2n1 (configuration not stated)	i	i	-3	100*	-4.8*	4
O=C(CCCc1ccccc1)NC12CC3CC(CC(C3)C1)C2	i	i	2	i	i	7
CCn1cc(C(=O)O)c(=O)c2cnc(N3CCNCC3)nc21	11*	i	-2	i	/	/
COc1cc(/C=C2/SC(=S)N(Cc3ccccc3)C2=O)cc(Cl)c1O	i	i	86*	i	i	-118
O=C(Cn1ccc2ccccc2c1=O)NCC(=O)N1CCN(c2ccc(F)cc2)CC1	i	i	10	i	i	-2
Oc1ccc(Cl)cc1C1=NNC(c2cccs2)C1 (configuration not stated)	i	i	-1	i	i	-2
CC(C)c1cc(-c2cc(C(=O)NCc3ccccc3)on2)nc(NCC2CC2)n1	i	i	-2	100*	-6.6*	2
